High-throughput results (PubChem BioAssay)
gsp antag – qHTS for Antagonists of gsp, the Etiologic Mutation Responsible for Fibrous Dysplasia/McCune-Albright Syndrome: qHTS | gsp-mutant cells, cAMP HTRF, 30 min | Potency, µM (titrated, usually from 76.9 µM), hits mostly inhibitors | 340,000 compounds, 0.4% hits | AID 624288, 2012; calls by dose curve; cell line not stated here;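 also: intracellular cAMP measured with PDE inhibitor Ro 20-1724 present during compound exposure; nearly all actives have a fitted effect of over 65% in size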
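Cells in G418 medium, seeded 16-24 h, 37C; buffer exchange to DPBS + 1 mM CaCl2, 0.5 mM MgCl2, 0.05% BSA; cpds in DMSO + […] (300 uM stock), 30 min 37C; HTRF cAMP detection.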
gsp agonist – qHTS for Agonist of gsp, the Etiologic Mutation Responsible for Fibrous Dysplasia/McCune-Albright Syndrome: qHTS; gsp mutant cells, cAMP HTRF, 30 min; Potency, µM (highest dose often 76.9 µM), hits mostly activators; 340,000 compounds, 0.13% hits; active = well fitted activation curve with a large enough effect; inconclusive = small, poorly fitted or top-dose-only effect, or another doubt; inactive = no such curve, though single readings can be large or run the other way; cell line not stated here;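 also: phosphodiesterase inhibitor Ro 20-1724 added with compounds to block cAMP breakdown; nearly all actives have a fitted effect of over 60% in size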
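Cells stably selected in G418 were plated at 2000/well, grown 16-24 hr, then given compounds in DMSO with the PDE inhibitor […] (300 uM solution added) for 30 min at 37C; cAMP was read by HTRF.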
RXFP1 antagonist – qHTS Assay for Antagonists of the Relaxin Receptor RXFP1. 350,000 compounds, 0.59% hits. HEK293-RXFP1, relaxin-stimulated cAMP HTRF, 30 min; active compounds read low. AID 1259400, 2018. activity change, negative = inhibition, % at 57.5 µM. Relaxin receptor 1 (Homo sapiens), Q9HBX9;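 active = activity change of -60% or lower, but not beyond a set lower limit; inconclusive = change between -60% and -40%, or beyond the set limit; inactive = change above -40%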
Target sequence (Q9HBX9 whole entry, looked up): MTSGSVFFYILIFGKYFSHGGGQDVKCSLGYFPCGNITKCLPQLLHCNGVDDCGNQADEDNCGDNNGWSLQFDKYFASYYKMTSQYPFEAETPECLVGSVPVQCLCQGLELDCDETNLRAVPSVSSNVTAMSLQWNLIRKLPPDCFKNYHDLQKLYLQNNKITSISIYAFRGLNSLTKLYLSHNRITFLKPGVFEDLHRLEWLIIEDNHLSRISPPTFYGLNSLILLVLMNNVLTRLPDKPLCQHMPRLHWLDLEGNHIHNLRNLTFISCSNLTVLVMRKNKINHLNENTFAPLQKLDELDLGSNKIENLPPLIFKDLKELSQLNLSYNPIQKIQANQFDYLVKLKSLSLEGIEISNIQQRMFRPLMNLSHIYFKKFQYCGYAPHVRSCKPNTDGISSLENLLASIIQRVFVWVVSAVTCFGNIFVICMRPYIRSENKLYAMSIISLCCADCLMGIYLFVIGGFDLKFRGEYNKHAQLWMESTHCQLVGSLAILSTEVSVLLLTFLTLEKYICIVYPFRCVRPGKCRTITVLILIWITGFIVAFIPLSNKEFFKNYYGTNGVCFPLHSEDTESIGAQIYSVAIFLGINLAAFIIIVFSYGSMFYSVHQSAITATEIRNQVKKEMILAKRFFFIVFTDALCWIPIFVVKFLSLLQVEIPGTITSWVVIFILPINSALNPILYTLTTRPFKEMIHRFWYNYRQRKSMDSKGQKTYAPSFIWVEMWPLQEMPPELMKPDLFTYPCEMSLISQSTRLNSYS
RXFP1 agonist – qHTS Assay for Agonists of the Relaxin Receptor RXFP1; HEK293T-RXFP1 cAMP TR-FRET, 30 min; response scale: percent of porcine relaxin response, buffer zero; Potency, µM (top dose mostly 57.5 µM), actives largely listed as activators; 370,000 compounds, 0.3% hits; also: nearly all actives have a fitted effect of over 60% in size
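cAMP rise read by TR-FRET after 30 min, 37C compound exposure (up to 58 uM) in RXFP1-transfected HEK293 cells with Ro 20174 present. EC50 from Hill-equation fits, with 29 nM porcine relaxin as 100% and buffer as basal.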
CCT modulator – High-Throughput Screening for Modulators of Cytosolic Chaperonin Activity | purified chaperonin ATPase assay, HTRF ADP detection, 30 min | activity change, % (no concentration beside the values), hits read low | 360,000 compounds, 0.3% hits | AID 651819, 2012; in the data active = activity change below about -30%
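TRiC at 40 or 20 nM final (batch-dependent) in 30 mM Tris pH 7.4, 100 mM KCl, 5 mM MgCl2, 1 mM DTT, with compound at single 76 uM and 10 uM ATP, 30 min at 37 deg C. ADP detected by HTRF Transcreener, 665/615 ratio.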
Mm-Cpn inhibitor – Inhibitors of TCP-1 ring complex (TRiC) of Methanococcus maripaludis (MmCpn): qHTS; purified Mm-Cpn ATPase, ADP Transcreener TR-FRET; Potency, µM (series often up to 76.9 µM), usual class: inhibitors; 330,000 compounds, 0.031% hits; AID 504842, 2011; also: nearly all actives have a fitted effect of over 80% in size
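Purified archaeal Mm-CPN (25nM final) preincubated 10 min at 37degC with compound, then 10uM ATP for 30 min at 37degC; ADP measured by HTRF Transcreener TR-FRET; buffer 30 mM TRIS pH 7.4, 100mM KCl, 5mM MgCl2, 1mM DTT.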
Of the large screens only hits and unclear results are named; the others gave an inactive call. Only some compounds are listed: those with a hit (about 1.2% of all), similar ones and a draw of the others. Unless noted, calls follow the shape of the dose curve; as a rule, active = well fitted curve in the direction sought with a large enough effect; inconclusive = small, poorly fitted or top-dose-only effect, or another doubt; inactive = no such curve, though single readings can be large; an effect the other way counts as inactive or inconclusive.

CCCCN(CCCC)CCNC(=O)c1cn(CC)c2ccc(S(=O)(=O)N3CCCC3)cc2c1=O	CCT modulator -82
O=C(c1ccc(Br)cc1)C(CN1CCOCC1)c1ccccc1 (stereo not given)	RXFP1 antagonist inconclusive
O=c1oc2ccccc2cc1-c1cn2cc(Cc3ccccc3F)sc2n1	none (no result: gsp antag, gsp agonist, CCT modulator, Mm-Cpn inhibitor)
COc1ccc(Cc2nnc(NC(=O)CSc3ccc(C)cc3)s2)cc1	CCT modulator -40.9
COC(=O)Cc1c(C)c2c(O)cc(C)cc2oc1=O	gsp agonist inconclusive, RXFP1 agonist 16µM (no result: Mm-Cpn inhibitor)
Nc1cc(=O)[nH]c(SCc2ccc(Cl)cc2)n1	none
CN1CCc2c(sc3c2C(=O)NC(c2ccc(C(C)(C)C)cc2)N3)C1 (stereo not given)	none (no result: gsp antag, gsp agonist, CCT modulator, Mm-Cpn inhibitor)
CCCCCCCCC[n+]1cccc2c3ccccc3ccc21	RXFP1 antagonist -60
Cc1cccc(NC(=O)NNC(=O)c2cc3ccccc3cc2O)c1C	RXFP1 antagonist -66
COc1cccc(N(C)C(=S)Oc2ccc3c(c2)CCCC3)n1	RXFP1 antagonist -65 (no result: gsp antag, gsp agonist, RXFP1 agonist, CCT modulator, Mm-Cpn inhibitor)
CC(=O)c1c(C)[nH]c(C(=O)OCC(=O)Nc2ccc(Cl)c(S(=O)(=O)N(C)C)c2)c1C	gsp antag 40µM
O=[N+]([O-])c1c(Nc2ccccc2O)cc(Cl)c2nonc12	RXFP1 antagonist -75.1
CCc1ccc2c(c1)/C(=C/C(=O)c1cccs1)C(=O)N2	RXFP1 antagonist -91.6
Cc1ccc(-c2cn3c(n2)sc2cc(C(=O)NC4CCCc5ccccc54)ccc23)cc1 (stereo not given)	none (no result: gsp antag, gsp agonist, CCT modulator, Mm-Cpn inhibitor)
COc1ccccc1Nc1nn2c(=O)c3ccc(C(=O)NC4CCC(C)CC4)cc3nc2s1 (stereo not given)	none (no result: gsp antag, gsp agonist, RXFP1 antagonist, CCT modulator, Mm-Cpn inhibitor)
Cc1ccc(-c2cn3c(n2)sc2cc(C(=O)NCCCc4ccccc4)ccc23)c(C)c1	none (no result: gsp antag, gsp agonist, CCT modulator, Mm-Cpn inhibitor)
Cc1nnc(SCC(=O)NC23CC4CC(CC(C4)C2)C3)n(N)c1=O	CCT modulator -42
CCOCCn1ccc2c(OCC(=O)Nc3cc(C)cc(C)c3)cccc2c1=O	none (no result: gsp antag, gsp agonist, RXFP1 antagonist, CCT modulator, Mm-Cpn inhibitor)
COc1ccc(F)cc1S(=O)(=O)Nc1ccc2c(c1)CCCN2C(=O)c1cccs1	none (no result: gsp antag, gsp agonist, CCT modulator, Mm-Cpn inhibitor)
O=C(Cc1ccc(Cl)cc1)NN1C(=O)c2ccccc2C1=O	none
CC(=O)Nc1ccc2c3c(cccc13)C(=O)N(c1ccccc1)C2=O	gsp agonist 35.5µM
N=C1/C(=C/c2cccs2)C(=O)N=C2SN=C(SCc3ccccc3)N12	gsp antag 32µM
CCCCCCCCCCn1c2c(c(=N)c3c1CCC3)CCC2	RXFP1 antagonist -69.4
c1ccc(SSc2ccccn2)nc1	RXFP1 antagonist -66 (no result: RXFP1 agonist, Mm-Cpn inhibitor)
Cc1cccc(-c2cccc(NC(=O)C3CCCN(C(=O)c4csc(C)n4)C3)c2)c1 (stereo not given)	gsp antag 35µM, gsp agonist inconclusive
COc1ccccc1/C=C/C(=O)c1c2c(c(C)[nH]c1=O)CCCC2	gsp antag 50.1µM
CSC(=Nc1ccccc1)N=C(SCc1ccccc1)N(C)C	RXFP1 antagonist -100 (no result: RXFP1 agonist, Mm-Cpn inhibitor)
O=C1CSc2ccc(S(=O)(=O)NCc3ccc(F)cc3)cc2N1	none
O=C(NNC(=O)C12CC3CC(CC(C3)C1)C2)c1ccccc1F	CCT modulator -45.5
O=C(c1ccc2c(=O)n(C3CCCC3)c(=S)[nH]c2c1)N1CCCCCC1	gsp antag 31.6µM, RXFP1 antagonist -62.6
CC(=O)c1ccc(Sc2ccccc2)c([N+](=O)[O-])c1	none
COCCNC(=O)CN1C(=O)NC2(CCCc3cc(OC)ccc32)C1=O (stereo not given)	CCT modulator -36
N#Cc1c(NC(=S)NC(=O)c2ccccc2)sc2c1CCC2	gsp agonist inconclusive
CCOC(=O)c1ccc(O)c(O)c1	none (no result: gsp antag, gsp agonist, RXFP1 agonist, CCT modulator, Mm-Cpn inhibitor)
CCC1C(=O)C(CC)C(c2ccccc2)NC1c1ccccc1 (stereo not given)	CCT modulator -50
